The text below walks through data of the supplement of paper PMC10037445.

The structures appear in SMILES notation. Values joined by “and” are separate entries in the source; they are usually repeats but may differ in a detail not shown here. Identical values can stand only once. The full ranking holds about 2,900 compounds; the median of “IRF Lucia reporter activity, fold change vs agonist alone” is about 0.9, and the highest 2% start at about 2.8. The entries come from a sample that favours the highest values as a whole.

Assay [1] deals with RAW-Dual. Nature of the assay: IRF Lucia reporter activity, fold change vs agonist alone; higher = enhanced IRF activity. The conditions noted are these: agonist: MPLA (TLR4) […]. In short, it runs like this:
(§1)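 Supernatant from RAW-Dual macrophages was read after 20 hours for IRF by QuantiLuc luminescence and for NF-κB by QuantiBlue absorbance at 620 nm. The cells (50,000 cells/well in DMEM, 384-well plates, 37 °C, 5% CO2) had received 50 nL of library stock by pin tool and, 1 h later, a PRR agonist. Reporter activity is expressed relative to agonist-alone wells as fold change, and wells were flagged cytotoxic if IncuCyte confluency was under 70% of agonist controls in both mask sets.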

The test system of assay [2] is RAW-Dual. Nature of the assay: IRF Lucia reporter activity, fold change vs agonist alone; cytotoxicity flag (confluency mask): not cytotoxic; higher = enhanced IRF activity. In short, it runs like this: as §1
The test system of assay [3] is RAW-Dual. The experiment in a line: IRF Lucia reporter activity, fold change vs agonist alone; cytotoxicity flag (confluency mask): cytotoxic (confluency <70% of control); higher = enhanced IRF activity. In a few lines: as §1
[4] abbreviates: library stock concentration (final ~1000-fold dilution): 10 mM, cytotoxicity flag (confluency mask): not cytotoxic.
Where [5] appears, read: agonist: 3'3'-cGAMP (STING) 10 ug/mL.
The mark [6] stands for this setting: library stock concentration (final ~1000-fold dilution): 10 mM water, cytotoxicity flag (confluency mask): not cytotoxic.
Setting [7] is: library stock concentration (final ~1000-fold dilution): 10 mM, cytotoxicity flag (confluency mask): cytotoxic (confluency <70% of control).

`CC(C)N(CCC(c1ccccc1)c1cc(CO)ccc1O)C(C)C` (configuration not stated): the “IRF Lucia reporter activity” value with RAW-Dual [1] (setting [4]) was 0.986. Regarding `CC(C)N(CCC(c1ccccc1)c1cc(CO)ccc1O)C(C)C` (configuration not stated) (library stock concentration (final ~1000-fold dilution): 10 mM), the “IRF Lucia reporter activity” value in the assay with RAW-Dual [2] (setting [5]) was found to be 0.857; in the assay on RAW-Dual [2] (agonist: LPS (TLR4) 0.1 ug/mL), 0.982. With `CCCC1CC(C(=O)NC(C(C)Cl)C2OC(SC)C(OP(=O)(O)O)C(O)C2O)N(C)C1` (configuration not stated), the “IRF Lucia reporter activity” value in the assay with RAW-Dual [1] (setting [6]) was found to be 1.42. In the case of `CCCC1CC(C(=O)NC(C(C)Cl)C2OC(SC)C(OP(=O)(O)O)C(O)C2O)N(C)C1` (configuration not stated) (library stock concentration (final ~1000-fold dilution): 10 mM water), the “IRF Lucia reporter activity” value in the assay with RAW-Dual [2] (setting [5]) is 1.23; in the assay with RAW-Dual [2] (agonist: LPS (TLR4) 0.1 ug/mL), 0.95. For `CCOC(=O)C1=C(COCCN)NC(C)=C(C(=O)OC)C1c1ccccc1Cl` (configuration not stated) (library stock concentration (final ~1000-fold dilution): 10 mM), the “IRF Lucia reporter activity” value in the assay with RAW-Dual [3] (setting [5]) is 0.715 and 0.401; in the assay on RAW-Dual [3] (agonist: LPS (TLR4) 0.1 ug/mL), 2.55 and 2.72.

`CCOC(=O)C1=C(C)NC(C)=C(C(=O)OC)C1c1cccc(Cl)c1Cl` (configuration not stated) (library stock concentration (final ~1000-fold dilution): 10 mM): the “IRF Lucia reporter activity” value with RAW-Dual [2] (setting [5]) was 1.31; in the assay on RAW-Dual [2] (agonist: LPS (TLR4) 0.1 ug/mL), 1.17. `COC(=O)C1=C(C)NC(C)=C(C(=O)OC)C1c1ccccc1[N+](=O)[O-]`: the “IRF Lucia reporter activity” value in the assay with RAW-Dual [1] (setting [4]) came out at 0.406. With `COC(=O)C1=C(C)NC(C)=C(C(=O)OCC(C)C)C1c1ccccc1[N+](=O)[O-]` (configuration not stated) (library stock concentration (final ~1000-fold dilution): 10 mM), the “IRF Lucia reporter activity” value with RAW-Dual [2] (setting [5]) worked out at 0.585; with RAW-Dual [2] (agonist: LPS (TLR4) 0.1 ug/mL) it was 0.872. In the case of `COC(=O)C1=C(C)NC(C)=C(C(=O)OCC(C)C)C1c1ccccc1[N+](=O)[O-]` (configuration not stated), the “IRF Lucia reporter activity” value in the assay on RAW-Dual [1] (setting [4]) was determined as 0.508. Regarding `CCCC(=O)OCOC(=O)C1=C(C)NC(C)=C(C(=O)OC)C1c1cccc(Cl)c1Cl` (configuration not stated) (library stock concentration (final ~1000-fold dilution): 10 mM), the “IRF Lucia reporter activity” value with RAW-Dual [2] (setting [5]) came to 1.02; in the assay with RAW-Dual [2] (agonist: LPS (TLR4) 0.1 ug/mL) it was 0.873.

Regarding `CCCC(=O)OCOC(=O)C1=C(C)NC(C)=C(C(=O)OC)C1c1cccc(Cl)c1Cl` (configuration not stated), in the assay on RAW-Dual [1] (setting [4]), the “IRF Lucia reporter activity” value is 0.992. On to `CCOC(=O)C1=C(COCCN)NC(C)=C(C(=O)OC)C1c1ccccc1Cl.O=S(=O)(O)c1ccccc1` (configuration not stated), for which, in the assay on RAW-Dual [1] (setting [7]), the “IRF Lucia reporter activity” value is 3.36. As to `CCOC(=O)C1=C(COCCN)NC(C)=C(C(=O)OC)C1c1ccccc1Cl.O=S(=O)(O)c1ccccc1` (configuration not stated) (library stock concentration (final ~1000-fold dilution): 10 mM), the figures for the “IRF Lucia reporter activity” value in the assay on RAW-Dual [3] (setting [5]) and with RAW-Dual [3] (agonist: LPS (TLR4) 0.1 ug/mL) were 1.02 and 3.19, respectively.

For the molecule `CCOC(=O)C1=C(C)NC(C)=C(C(=O)OC)C1c1cccc(Cl)c1Cl` (configuration not stated), in the assay on RAW-Dual [1] (setting [4]), the “IRF Lucia reporter activity” value amounted to 1.08. In the case of `COC(=O)C1=C(C)NC(C)=C(C(=O)OC)C1c1ccccc1[N+](=O)[O-]` (library stock concentration (final ~1000-fold dilution): 10 mM), the “IRF Lucia reporter activity” value with RAW-Dual [2] (setting [5]) was 0.606; in the assay on RAW-Dual [2] (agonist: LPS (TLR4) 0.1 ug/mL), 0.554.

In the case of `Cc1cccc(Nc2nc(NC3CCCCC3N)ncc2C(N)=O)c1.Cl.Cl` (configuration not stated) (library stock concentration (final ~1000-fold dilution): 10 mM), the “IRF Lucia reporter activity” value in the assay with RAW-Dual [3] (setting [5]) stood at 0.0182; in the assay on RAW-Dual [3] (agonist: LPS (TLR4) 0.1 ug/mL) it was 0.0241. Take `CS(=O)(=O)O.Cc1ccc(N(CC2=NCCN2)c2cccc(O)c2)cc1`: the “IRF Lucia reporter activity” value with RAW-Dual [1] (setting [4]) came to 0.907. In the case of `CS(=O)(=O)O.Cc1ccc(N(CC2=NCCN2)c2cccc(O)c2)cc1` (library stock concentration (final ~1000-fold dilution): 10 mM), the figures for the “IRF Lucia reporter activity” value in the assay with RAW-Dual [2] (setting [5]) and in the assay with RAW-Dual [2] (agonist: LPS (TLR4) 0.1 ug/mL) were 0.803 and 0.89, respectively. Regarding `C[N+](C)(C)NCCC(=O)O`, the “IRF Lucia reporter activity” value with RAW-Dual [1] (setting [6]) amounted to 1.25.

In the case of `C[N+](C)(C)NCCC(=O)O` (library stock concentration (final ~1000-fold dilution): 10 mM water), the entries for the “IRF Lucia reporter activity” value with RAW-Dual [2] (setting [5]) and in the assay on RAW-Dual [2] (agonist: LPS (TLR4) 0.1 ug/mL) were 1.05 and 0.979, respectively. On the same counts, the results for `C[C@@H]1O[C@@H](O[C@H]2C(=O)c3c(O)cc(O)cc3O[C@@H]2c2ccc(O)cc2)[C@H](O)[C@H](O)[C@H]1O` (library stock concentration (final ~1000-fold dilution): 10 mM) are 0.228 and 1.17. As to `COc1nc2ccc(Br)cc2cc1C(c1ccccc1)C(O)(CCN(C)C)c1cccc2ccccc12.O=C(O)/C=C/C(=O)O` (configuration not stated) (library stock concentration (final ~1000-fold dilution): 10 mM), the “IRF Lucia reporter activity” value in the assay with RAW-Dual [2] (setting [5]) worked out at 0.888; with RAW-Dual [2] (agonist: LPS (TLR4) 0.1 ug/mL), 0.812.

For the molecule `COc1nc2ccc(Br)cc2cc1C(c1ccccc1)C(O)(CCN(C)C)c1cccc2ccccc12.O=C(O)/C=C/C(=O)O` (configuration not stated), the “IRF Lucia reporter activity” value with RAW-Dual [1] (setting [4]) amounted to 0.751. Regarding `CNCc1ccc(C)c(NC(=O)c2ccc(Nc3nc(-c4ccccc4)c4ccccc4n3)cc2)c1`, the “IRF Lucia reporter activity” value with RAW-Dual [1] (setting [4]) amounted to 1.01. Still for that read-out and setting: next, `CC(=O)Nc1ccc(C(=O)Nc2ccccc2N)cc1`: 0.418.

Turning to `Cc1cc(Nc2ccc(NC(=O)c3ccc(Nc4ccnc5ccccc45)cc3)cc2)nc(N)n1` (library stock concentration (final ~1000-fold dilution): 10 mM), the figures for the “IRF Lucia reporter activity” value in the assay with RAW-Dual [2] (setting [5]) and in the assay with RAW-Dual [2] (agonist: LPS (TLR4) 0.1 ug/mL) were 1.65 and 2.84, respectively. As to `Cc1cc(Nc2ccc(NC(=O)c3ccc(Nc4ccnc5ccccc45)cc3)cc2)nc(N)n1`, the “IRF Lucia reporter activity” value in the assay with RAW-Dual [1] (setting [4]) was found to be 3.15. With `CC(=O)Nc1ccc(C(=O)Nc2ccccc2N)cc1` (library stock concentration (final ~1000-fold dilution): 10 mM), the “IRF Lucia reporter activity” value in the assay with RAW-Dual [2] (setting [5]) stood at 0.557; in the assay on RAW-Dual [2] (agonist: LPS (TLR4) 0.1 ug/mL), 0.424. On the same counts, the results for `CNCc1ccc(C)c(NC(=O)c2ccc(Nc3nc(-c4ccccc4)c4ccccc4n3)cc2)c1` (library stock concentration (final ~1000-fold dilution): 10 mM) are 0.995 and 1.04. `CCN(CC)CCCC(C)Nc1c2ccc(Cl)cc2nc2ccc(OC)cc12.Cl.Cl` (configuration not stated) (library stock concentration (final ~1000-fold dilution): 10 mM): the entries for the “IRF Lucia reporter activity” value in the assay with RAW-Dual [3] (setting [5]) and in the assay on RAW-Dual [3] (agonist: LPS (TLR4) 0.1 ug/mL) were 0.643 and 0.0599, respectively. Regarding `CCN(CC)CCCC(C)Nc1c2ccc(Cl)cc2nc2ccc(OC)cc12.Cl.Cl` (configuration not stated), the “IRF Lucia reporter activity” value in the assay with RAW-Dual [1] (setting [7]) came out at 0.84.

As for `C/C(O)=C(\C#N)C(=O)Nc1ccc(C(F)(F)F)cc1`, the “IRF Lucia reporter activity” value in the assay on RAW-Dual [1] (setting [4]) was found to be 1.97.

Regarding `CC(=O)Oc1cc(C(F)(F)F)ccc1C(=O)O` (library stock concentration (final ~1000-fold dilution): 10 mM), the figures for the “IRF Lucia reporter activity” value in the assay with RAW-Dual [2] (setting [5]) and in the assay with RAW-Dual [2] (agonist: LPS (TLR4) 0.1 ug/mL) were 1.03 and 0.337, respectively. In the case of `C/C(O)=C(\C#N)C(=O)Nc1ccc(C(F)(F)F)cc1` (library stock concentration (final ~1000-fold dilution): 10 mM), the “IRF Lucia reporter activity” value in the assay on RAW-Dual [2] (setting [5]) came to 1.69; with RAW-Dual [2] (agonist: LPS (TLR4) 0.1 ug/mL), 3.04.

In the case of `Cc1oncc1C(=O)Nc1ccc(C(F)(F)F)cc1`, the “IRF Lucia reporter activity” value in the assay with RAW-Dual [1] (setting [4]) is 1.62. Take `Cc1oncc1C(=O)Nc1ccc(C(F)(F)F)cc1` (library stock concentration (final ~1000-fold dilution): 10 mM): the “IRF Lucia reporter activity” value with RAW-Dual [2] (setting [5]) came to 1.08; with RAW-Dual [2] (agonist: LPS (TLR4) 0.1 ug/mL) it was 1.39. For the molecule `CC(=O)Oc1cc(C(F)(F)F)ccc1C(=O)O`, in the assay on RAW-Dual [1] (setting [4]), the “IRF Lucia reporter activity” value is 1.04.
